An excerpt weighted towards active compounds, which were near 3.4% of everything screened.
HIV Env fusion: blocks HIV Env-driven cell-cell fusion; HeLa-JRFL Env/CEM21 cell fusion, luciferase; inhibition, % at 12.3 µM; actives 1.1% (n = 360,000);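 active = mean replicate inhibition score of at least 50 and every replicate individually at or above 50; inconclusive = only one of the two criteria met; inactive = mean below 50 and not all replicates reaching 50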
miR122 inh: miR-122 inhibition in Huh7 cells; Huh7 miR-122 Renilla luciferase sensor, 48 h; neutral wells = 0, positive control = 100; activation (reporter increase), % at 12.5 µM; actives 0.3% (n = 340,000);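 active = mean replicate activation score at least 90 and every replicate individually at or above 90; inconclusive = only one of the two criteria met; inactive = neither criterion met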;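 note: higher luciferase means less miR-122 activity so hits act as miR-122 inhibitors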
esBAF inh: blocks esBAF chromatin remodeling in mouse ES cells; Bmi1-luciferase knock-in reporter, 24 h; 100% = twice the neutral-well signal; reporter increase, % at 12.5 µM; actives 2% (n = 350,000); AID 602393; in the data active = activation above about 40%; inconclusive = no clear call, values can overlap the other calls;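 note: a rise in the Bmi1 reporter signal indicates esBAF inhibition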
Wnt bcat act: activates Wnt/beta-catenin signaling in a reporter cell assay. activation, % at 9.35 µM. actives 1.2% (n = 300,000). activator, plate reader; in the data active = activation above about 30%, passing the limit was not always enough; inconclusive = no clear call, values can overlap the other calls
MITF act: activators of MITF-driven TRPM1 promoter activity in SK-MEL-5 cells. SK-MEL-5 TRPM1-promoter luciferase, 24 h; % of positive control, neutral wells = 0. activation, % at 12.5 µM. actives 0.75% (n = 300,000);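 active = mean activation of at least 80% with every replicate also reaching 80%; inconclusive = mean reaches 80% but some replicate falls short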
Each line names hits and unclear results; the compound was inactive in the other large screens; [ ] = dose if it differs, or a comment.

Cc1ccc(NS(=O)(=O)c2cccc3nsnc23)cc1C	miR122 inh 114
CN1C(=O)c2cc(NC(=O)C3CC3)ccc2OC[C@@H]2O[C@@H](CC(=O)NCc3cccc(F)c3)CC[C@@H]21	none (no result: Wnt bcat act, MITF act)
CO[C@H]1CC[C@@H]2CCN(C)C(=O)C[C@@H](c3ccccc3)CN(C)C(=O)c3cccc(C#N)c3OC[C@H]1O2	none (no result: miR122 inh, Wnt bcat act, MITF act)
CC(C)c1cn(CC[C@@H]2CC[C@H](NS(=O)(=O)c3ccccc3)[C@H](CO)O2)nn1	none (no result: miR122 inh, Wnt bcat act, MITF act)
CN1[C@@H]2c3ccc(/C=C/c4ccccc4)c(=O)n3C[C@H]1[C@H](CO)[C@H]2C(=O)NC1CCCC1	none (no result: miR122 inh, esBAF inh, Wnt bcat act, MITF act)
CCCC(=O)Nc1ccc2c(c1)C(=O)N(C)C[C@H](OC)[C@@H](C)CN(Cc1ccc(-c3ccccn3)cc1)[C@H](C)CO2	none (no result: HIV Env fusion, miR122 inh, Wnt bcat act, MITF act)
Nn1c(SCC(=O)N2CCCC2)nnc1C1CCCCC1	none (no result: MITF act)
COc1ccc(NC(=O)N(C)C[C@@H]2Oc3ccc(NC(=O)Cc4cn(C)c5ccccc45)cc3CC(=O)N([C@@H](C)CO)C[C@@H]2C)cc1	none (no result: Wnt bcat act, MITF act)
COc1ccccc1N1CCN(/N=C/c2ccc(Cl)c([N+](=O)[O-])c2)CC1	esBAF inh 44 (no result: miR122 inh)
CC(=O)Nc1ccc(SCC(=O)Nc2ccccc2-c2ccccc2)cc1	none (no result: HIV Env fusion, esBAF inh)
CN(C)NC(=S)Nc1ccc2nc(-c3ccccn3)c(-c3ccccn3)nc2c1	none
COc1ccc(C(=O)COC(=O)c2ccccc2O)c(OC)c1	esBAF inh 76, Wnt bcat act 50
CC(=O)NNc1nc(-c2ccc(NC(C)=O)cc2)cs1	none (no result: miR122 inh, esBAF inh)
COCc1nc2ccccc2n1Cc1ccc(Br)cc1	esBAF inh 49.6 (no result: HIV Env fusion, Wnt bcat act)
OC(c1ccccc1)(c1ccccc1)C1CCN(CCCOc2ccc(-c3ccc(F)cc3F)cc2)CC1	HIV Env fusion 63 (no result: miR122 inh, esBAF inh, MITF act)
COc1ccc(NC(=O)N(C)C[C@@H]2Oc3ccc(NS(=O)(=O)c4ccc(Cl)cc4)cc3C(=O)N([C@H](C)CO)C[C@H]2C)cc1	none (no result: Wnt bcat act, MITF act)
Oc1cccc(Nc2nc(O)c(/C=C3\C=Nc4ccccc43)s2)c1	esBAF inh 59, Wnt bcat act 35
O=C(N/N=C/c1c(Cl)cccc1Cl)c1ccc(F)cc1	none (no result: HIV Env fusion)
Cc1cccc(NC(=S)N/N=C/c2ccc([N+](=O)[O-])s2)c1	HIV Env fusion 105.1 (no result: esBAF inh, Wnt bcat act)
OC[C@H]1O[C@@H](c2nc(-c3nc(-c4ccc(F)cc4)no3)cs2)[C@H](O)[C@@H]1O	Wnt bcat act 61.1 (no result: MITF act)
O=C(O)c1ccccc1SCc1cn2cc(Cl)ccc2n1	Wnt bcat act 43 (no result: miR122 inh, esBAF inh)
COc1ccc(S(=O)(=O)N(C)C[C@@H]2Oc3ccc(NC(=O)Cc4cn(C)c5ccccc45)cc3CC(=O)N([C@H](C)CO)C[C@@H]2C)cc1	HIV Env fusion 76[16.7 µM] (no result: Wnt bcat act, MITF act)
C[C@@H]1CN([C@@H](C)CO)C(=O)c2cc(NS(=O)(=O)c3ccccc3)ccc2O[C@H]1CN(C)S(=O)(=O)c1cccs1	none (no result: Wnt bcat act, MITF act)
COc1ccc(Nc2ccc(C(F)(F)F)cc2[N+](=O)[O-])cn1	HIV Env fusion 59 (no result: miR122 inh, esBAF inh)
CNC(=O)C[C@@H]1CC[C@@H]2[C@@H](COc3ccc(NC(=O)c4ccccc4Cl)cc3C(=O)N2C)O1	none (no result: Wnt bcat act, MITF act)
Cc1nn2c(-c3ccncc3)ccnc2c1Cl	none
NC(=O)C1CCN(Cc2nc(-c3cccs3)no2)CC1	none (no result: MITF act)
CC(C)(C)n1nnnc1C(c1ccncc1)N1CCN(C2CCCCC2)CC1 (stereo unspecified)	none (no result: HIV Env fusion, miR122 inh)
COc1ccc(C(=O)N=c2sccn2C)cc1	none (no result: miR122 inh, esBAF inh)
CCOC(=O)c1ccoc1CN1CCN(S(=O)(=O)c2ccc(C)c(C)c2)CC1	none
CC(C)(C)c1cccc(Cn2nnc3ccccc32)c1O	none (no result: miR122 inh)
CC1CCN(Cc2nc(-c3ccccc3)no2)CC1	esBAF inh 55 (no result: Wnt bcat act, MITF act)
Cc1ccc(C(=O)/C=C/c2ccc(-c3ccc(C)cc3)o2)cc1	none (no result: miR122 inh, esBAF inh)
COc1ccc(S(=O)(=O)Nc2ccc3c(c2)[C@H]2C[C@H](CC(=O)O)O[C@@H](CO)[C@H]2O3)cc1	none (no result: HIV Env fusion, Wnt bcat act, MITF act)
COc1cc(C(=O)Nc2ccc(NC(=O)c3ccco3)nc2)cc(OC)c1OC	none
COc1ccccc1-c1cc(C(=O)NC(C)C)no1	esBAF inh 52 (no result: HIV Env fusion)
C[C@@H]1CCCCO[C@H](CN(C)C(=O)CCCN(C)C)[C@@H](C)CN([C@@H](C)CO)C(=O)c2cc(NC(=O)NC3CCCCC3)ccc2O1	none (no result: Wnt bcat act, MITF act)
Cc1oc(-c2cccc(Cl)c2)nc1CN1CCCC(C(=O)NCc2ccco2)C1 (stereo unspecified)	none (no result: Wnt bcat act, MITF act)
Cc1cc(Cn2nnc3ccccc32)c(O)c(C(C)(C)C)c1	miR122 inh 134
O=C(NC1CCCCC1)N[C@H]1CC[C@H](CCNS(=O)(=O)c2ccc(Cl)cc2)O[C@H]1CO	none (no result: miR122 inh, Wnt bcat act, MITF act)
Cc1cccc(-c2cc3nc(C)cc(C)n3n2)c1	esBAF inh 66
O=C(NC1CCCCC1)C(c1cccs1)N(Cc1cccs1)C(=O)c1cccs1 (stereo unspecified)	HIV Env fusion 93.9
Clc1ccc(/C=N\Nc2ccccc2)cc1	esBAF inh 42 (no result: MITF act)
CN(C)c1ccc(NC(=O)c2ccc([N+](=O)[O-])cc2Cl)cc1	none (no result: miR122 inh, esBAF inh)
CCCNC(=O)c1ccccc1NC(=O)c1ccccc1N(C)S(=O)(=O)c1ccccc1	HIV Env fusion 72.3
CC(C)(C)C(=O)/C=C(N)/C=C/c1ccccc1	esBAF inh 57 (no result: Wnt bcat act)
Cc1ccc(C)c(S(=O)(=O)Nc2ccc3sc(C)nc3c2)c1	miR122 inh 428 (no result: Wnt bcat act)
COc1ccc(Cl)cc1NC(=O)NC(C)C	none (no result: miR122 inh, esBAF inh)
O=C(Cc1ccc(Br)cc1)c1ccc(O)cc1O	esBAF inh 59.6, Wnt bcat act inconclusive (no result: HIV Env fusion)
Cc1ccc(SCc2nn(C)c(Cl)c2C=O)cc1	esBAF inh 42
Cc1ccc(OCC(=O)NCc2ccccn2)c(Br)c1	esBAF inh 55 (no result: HIV Env fusion, Wnt bcat act)
C[C@@H]1CN([C@@H](C)CO)C(=O)c2cc(/C=C/c3ccccc3)cnc2O[C@@H]1CN(C)C(=O)C1CC1	none (no result: esBAF inh, Wnt bcat act, MITF act)
Cc1ccc(N/C=C(/C#N)c2ccsc2)cc1	esBAF inh 67.5 (no result: HIV Env fusion, miR122 inh, Wnt bcat act)
CN1C(=O)c2cc(NC(=O)Cc3ccccc3)ccc2OC[C@@H]2O[C@H](CC(=O)NCc3ccc(Cl)cc3)CC[C@@H]21	miR122 inh 293[16.7 µM] (no result: Wnt bcat act, MITF act)
O=C(O)c1ccc(N/N=C/c2cccc(C(F)(F)F)c2)cc1	esBAF inh 92, MITF act 110
C[C@H](CO)N1C[C@H](C)[C@H](CN(C)S(=O)(=O)c2ccccc2)Oc2ccc(NC(=O)Cc3cn(C)c4ccccc34)cc2CC1=O	HIV Env fusion 94[16.7 µM] (no result: Wnt bcat act, MITF act)
COCC(=O)Nc1ccc2c(c1)[C@H]1C[C@H](CC(=O)NCc3ccncc3)O[C@H](CO)[C@H]1O2	none (no result: HIV Env fusion, Wnt bcat act, MITF act)

Screens deposited in PubChem by Broad Institute.
